In all, about 1,200 compounds went through this assay and about 480 (40%) were called active. Another 29% or so got no clear call; they are omitted. The list shows a part of the results. Unmarked numbers belong to inactive results. Calls come from the whole dose curve; as a rule, active = well fitted inhibition curve with a large enough effect; inconclusive = small, poorly fitted or top-dose-only effect; inactive = no such curve, though single readings can be large or run the other way.
Assay: qHTS Assay to Find Inhibitors of Chronic Active B-Cell Receptor Signaling: Hit Validation in Primary Screen; note: nearly all actives have a fitted effect of over 75% in size
Conditions: ABC-DLBCL IkB-luc/CBR ratio luminescence, 4 h; series mostly up to 46.1 µM; activity change, negative = inhibition: at the top concentration
Method in brief: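 TMD8 ABC-DLBCL cells carrying doxycycline-inducible IkBa-green luciferase fusion and free red luciferase, 0.5% FBS, dosed 46 uM–3 nM with doxycycline for 4 h at 37C. Green/red luminescence ratio normalized to basal and 10 uM MG-132.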
% is set by controls: 0 for no effect and ±100 for the full control effect; potency is the fitted concentration of half-maximal effect.

Compound	activity change, negative = inhibition [%]	Potency
CCCCNC(=S)N=Nc1c(O)[nH]c2ccccc12	29.1	–
Cc1ccc(C)c(NS(=O)(=O)c2ccc(-c3cnc(C4CC4)o3)cc2)c1	–	1.03 µM (active)
COc1ccc(CC2(CO)CCN(Cc3cccc4nccnc34)CC2)cc1	-8.35	–
O=Cc1ccccc1OCCOc1ccccc1C=O	–	20.6 µM (active)
COc1ccc(/C=N/NC(=O)c2[nH]c3ccc(Br)cc3c2-c2ccccc2)c(C(=O)O)c1OC	11.4	–
C/C(=N\N1C(=O)c2ccccc2NC1c1ccco1)c1ccccc1O (stereo not drawn)	-4.31	–
CCN1C(=O)c2cccc3c(S(=O)(=O)Nc4nc(C)cs4)ccc1c23	–	3.66 µM (active)
Cc1cccc(NS(=O)(=O)c2ccc(-c3cnc(C4CC4)o3)cc2)c1C	–	0.92 µM (active)
COc1ccccc1CNS(=O)(=O)c1ccc(-c2cc(C)no2)cc1	–	13 µM (active)
Cc1cccc(C)c1NC(=O)CNC(=O)CNC(=O)Cc1cccc2ccccc12	-17.1	–
NNC(=O)c1[nH]c2ccc(Br)cc2c1-c1ccccc1	3.52	–
C=CCN(CC=C)C(=S)NC(=O)c1ccc(OC)cc1	34.1	–
COc1cc2c(cc1OC)-c1cc(Nc3ccc(N(C)C)cc3)nc(=O)n1CC2	41.3	–
CCOC(=O)C(C)Oc1cccc2c(=O)n(CC(=O)NCc3ccc4c(c3)OCO4)ccc12 (stereo not drawn)	–	20.6 µM (active)
CC(/C=C/c1ccccc1)=N\NC(N)=S	-5.71	–
CCC1=Nc2cc(C(=O)NCc3ccco3)ccc2Sc2ccc(Cl)cc21	–	2.91 µM (active)
COc1ccc2c(c1)sc1nc(-c3ccccc3)cn12	–	3.26 µM (active)

Compound	activity change, negative = inhibition [%]	Potency
CCN(CC)c1ccc(-c2nn3c(-c4ccccc4OC)nnc3s2)cc1	–	1.46 µM (active)
CCCCNC(=S)NNC(=O)CCn1nc(C)c(Br)c1C	-4.91	–
Cc1cc(=O)oc2cc(OCC3CC(c4ccccc4Cl)=NO3)ccc12 (stereo not drawn)	–	2.59 µM (active)
Cc1ccc2nc(NC(=O)c3ccccn3)sc2c1	–	1.16 µM (active)
CCn1c2ccccc2c2cc(Nc3cc(C)nc4ncnn34)ccc21	–	16.4 µM (active)
O=C(CSc1cc(Cl)ccc1Cl)Nc1ccc(N2CCOCC2)cc1	-12.4	–
O=C(NC(=S)NC1CCSC1=O)c1ccccc1 (stereo not drawn)	-8.61	–
Cc1ccc(OCCN2C(=O)C(=O)c3cc(C)ccc32)cc1	–	20.6 µM (active)
C/C(=N\NC(=S)NCCc1ccccc1)c1cccc(Br)c1	4.84	–
COc1ccc(-c2nn(-c3ccccc3)cc2/C=N/NC(N)=S)cc1OC	–	20.6 µM (active)
Cc1nc2ncccn2c1-c1csc(Nc2ccc(N(C)C)cc2)n1	–	7.31 µM (active)
Cc1ccc(/C=[N+](\[O-])c2ccc(N(C)C)cc2)c2nsnc12	-2.78	–
Cc1cccc(C)c1NS(=O)(=O)c1ccc(-c2cnc(C3CC3)o2)cc1	–	0.291 µM (active)
Cc1cc(NC2CCCCC2)nc2ccccc12	81.7	–
Cc1ccc(CSc2nc3ccccc3cc2C=O)cc1	–	2.91 µM (active)
COc1cc2c(cc1C1NC(=S)NC(C)=C1C(N)=O)CCCC2 (stereo not drawn)	80.4	–
